# AMA1 RON2 block: AMA1-RON2 (P. falciparum) interaction inhibition; AlphaScreen AMA1-biotinylated RON2 peptide binding; Potency, µM (highest dose often 58.2 µM), inactives show at the top dose activity change, negative = inhibition, actives largely listed as inhibitors; AID 720542; 360,000 compounds, 0.2% hits;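 note: 0% = vehicle wells and -100% = peptide control; nearly all actives have a fitted effect of over 45% in size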
#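 AMA1 (3D7) with his tag at 25 nM final met compounds first, then biotinylated RON2 peptide at 25 nM; detection used donor plus acceptor beads, 10 µg/mL apiece, read by AlphaScreen after 30 min at room temperature.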
# SARS PLP yeast: blocks SARS-CoV papain-like protease in a yeast assay; S. cerevisiae expressing SARS-CoV PLpro, growth rescue; Potency, µM (titrated, usually from 32.9 µM), for inactives: at the top dose activity, positive = growth rescue, usual class: activators; 330,000 compounds, 0.19% hits; calls by dose curve; note: 0% is about no effect; nearly all actives have a fitted effect of over 55% in size
# Pf growth 48h: P. falciparum growth inhibition at 48 hours (one generation); 310,000 compounds, 5.9% hits; P. falciparum luciferase growth in erythrocytes, 48 h; Potency, µM (titrated, usually from 28.7 µM), for inactives: top-dose activity change, negative = inhibition, usual class: inhibitors; note: % is set by controls: 0 for no effect and ±100 for the full control effect
#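 Luminescence readout; reporter = integrated firefly luciferase in P. falciparum. RBC culture at 2% hematocrit, 0.1% parasitemia final, 37 C/5% CO2; decreased signal taken as growth inhibition.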
# Pf growth 96h: P. falciparum growth inhibition at 96 hours; 320,000 compounds, 6.9% hits; P. falciparum luciferase reporter growth, 96 h; Potency, µM (doses to about 28.7 µM), inactives show at the highest dose activity change, negative = inhibition, actives largely listed as inhibitors; note: % is set by controls: 0 for no effect and ±100 for the full control effect
#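 Compounds incubated with erythrocytes infected by luciferase-expressing P. falciparum (2% hematocrit, 0.05% parasitemia final) for 96 hours, 37 C in 5% CO2. Growth inhibition scored as decreased luciferase luminescence.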
# The depositor's hits bear a star; i = inactive; ? = inconclusive; . = no result given; [ ] = another dose, or the depositor's remark. The list is not random: actives were taken first. Their share in the collection is about 9.4%. Unless noted, calls come from the whole dose curve; as a rule, active = well fitted curve in the direction sought with a large enough effect; inconclusive = small, poorly fitted or top-dose-only effect, or another doubt; inactive = no such curve, though single readings can be large; an effect the other way counts as inactive or inconclusive. Potency is the fitted concentration of half-maximal effect.
SMILES,AMA1 RON2 block,SARS PLP yeast,Pf growth 48h,Pf growth 96h
O=[N+]([O-])c1ccc(O)c(-c2nc(-c3ccccc3)c(-c3cccs3)[nH]2)c1,58.8%,-14.2%,16.3%,?
COc1cccc(N2CC(C(=O)Nc3nnc(SCC(=O)NCC4CCCO4)s3)CC2=O)c1 (stereo not given),-2.3%,24.8%,-3.4%,-26.1%
CCCCN1CC(COCc2ccccc2)Oc2cccc(Oc3ccccc3)c2S1(=O)=O (stereo not given),0.0%,.,.,.
Cc1cc(C(=O)NN)c2cc(Br)ccc2n1,25.6%,9.6%,.,?
COc1ccc(C2C(=O)N(CCc3ccccc3)CC(=O)N2C2CCCCC2)cc1 (stereo not given),2.7%,2.2%,.,5.22µM*
COc1ccc(-c2onc(C)c2-c2cnn(-c3ccccc3)c2)c(O)c1,-5.1%,-0.6%,11.7µM*,4.1%
CCOC(=O)c1cnc(-c2ccccc2)nc1Oc1ccc(OC)cc1,16.9%,1.8%,8.28µM*,5.22µM*
CC(C)COc1ccc(C(=O)N/C(=C\c2cccc([N+](=O)[O-])c2)C(=O)OC(C)C)cc1,-8.1%,-0.3%,0.147µM*,12.7%
O=C(Nc1ncc(Cc2ccc(C(F)(F)F)cc2)s1)c1ccc(-c2cccc([N+](=O)[O-])c2)o1,55.1%,8.0%,?,0.37µM*
COC(=O)/C(=C(/F)Sc1cc(C)c(O)c(C)c1)C(F)(F)F,7.0%,-44.0%,9.28µM*,.
Cc1cc(Cn2ccnc2)c(C)cc1Cn1ccnc1,-18.1%,-1.5%,13.1µM*,?
CN(C(=O)CC1C(=O)NCCN1CC(c1ccccc1)c1ccccc1)C(C1CC1)C1CC1 (stereo not given),-6.8%,1.9%,?,?
COc1cc(/C=N/NC(=O)CC23CC4CC(CC(C4)C2)C3)cc(Br)c1OCC(=O)N(C)C,-10.2%,13.5%,13.1µM*,?
Cc1ccc(COc2ccc(/C=N/O)cc2)cc1,-20.0%,1.6%,130.2%,41.3%
COc1ccc(CN(C)C(=O)C(Cc2ccccc2)NC(=O)c2ccccc2)c(OC)c1 (stereo not given),6.1%,-22.8%,10.4µM*,?
Oc1ccc(Br)cc1-c1nc2cnccn2c1NC1CCCCC1,19.8%,-26.9%,3.29µM*,.
O=C(O)c1cccc(-c2noc(-c3cccc(Cl)c3)n2)c1,.,-2.1%,?,?
O=C(COc1ccc(S(=O)(=O)NC2CCCCC2)cc1Cl)NCc1cccnc1,-13.4%,-1.0%,-14.5%,.
CCN1CCN(S(=O)(=O)c2ccc(Cl)c(C(=O)N(CC(C)C)C3CCS(=O)(=O)C3)c2)CC1 (stereo not given),14.2%[11.6 µM],.,.,.
CCCCOc1ccc(-c2nc(SCC(N)=O)n[nH]2)cc1,-5.2%,5.1%,100.6%,186.2%
CC(=O)c1cccc(S(=O)(=O)N2CCC(c3nc4ccccc4[nH]3)CC2)c1,-3.7%,-2.5%,-3.3%,7.0%
O=C(CCC1CCCC1)NCc1cccs1,-7.6%,-2.5%,44.3%,100.6%
C[n+]1c2n(c3ccccc31)N=C(c1ccc(Cl)cc1)CS2,100.2%,-28.9%,-23.1%,16.5%
COc1ccc(N(CC(=O)NCc2ccccc2OC)S(=O)(=O)c2c(C)nn(C)c2C)cc1,7.9%,-2.8%,.,46.3%
COc1ccccc1C1C2CCCCC2(O)CCN1CC(=O)Nc1ccccc1 (stereo not given),-2.5%,0.0%,?,?
SMILES,AMA1 RON2 block,SARS PLP yeast,Pf growth 48h,Pf growth 96h
Cc1cccc(N2CCN(C(=O)c3ccc(CS(=O)(=O)c4ccccc4C)o3)CC2C)c1 (stereo not given),-11.0%,-11.5%,13.1µM*,169.9%
CN(CCCCCCCCCCN(C)C(=O)Oc1cccc([N+](C)(C)C)c1)C(=O)Oc1cccc([N+](C)(C)C)c1,-18.5%,0.2%,0.117µM*,0.0738µM*
COc1ccc(OC)c(-c2nn(-c3ccccc3)cc2C(=O)NCC(c2ccco2)N2CCCC2)c1 (stereo not given),-6.1%,2.4%,9.28µM*,?
C=CCNC(=O)/C(=C/c1cn(-c2ccccc2)nc1-c1cccc([N+](=O)[O-])c1)NC(=O)c1ccccc1,-4.2%,9.4%,?,4.15µM*
COC1=CC(=O)c2ccccc2C1=O,6.3%,-18.9%,.,.
Cc1ccc(NC(NC(=O)c2cccnc2)C(Cl)(Cl)Cl)cc1 (stereo not given),-0.4%,-27.7%,-22.5%,13.1µM*
Cc1ccccc1OCC(O)COc1ccccc1C,0.5%,.,.,.
O=C(CSc1nc2[nH]ncc2c(=O)n1-c1ccccc1Cl)N1CCCC1,-2.3%,-0.3%,20.4%,1.2%
CCn1c(SCc2ccccc2Cl)nc2ccccc21,25.7%,-3.1%,32.9%,121.4%
O=C(Nc1nc(-c2ccccc2)cs1)c1ccco1,-10.9%,-4.5%,81.5%,3.4%
Cn1cccc1Cc1nnc(SCC(=O)Nc2ccccc2F)n1CCc1ccccc1,-1.0%,-10.8%,13.1µM*,-2.4%
COc1ccc(/C=C/c2cc(-c3ccc(C)cc3)o[n+]2C)cc1,-8.3%,-10.5%,?,0.147µM*
O=C(NCC(=O)N1CCCCCC1)c1ccc(Cl)cc1,2.0%,?,71.3%,160.3%
O=C(Oc1c(Br)cc([N+](=O)[O-])cc1Br)c1cccnc1,-25.4%,-47.5%,-16.9%,6.57µM*
COc1ccc(C2Sc3nncn3N2Cc2ccc(C#N)cc2)cc1 (stereo not given),-0.8%,8.4%,-9.1%,13.1µM*
CN(C)CCCN(C(=O)CCc1ccccc1)c1nc2ccc(Cl)cc2s1,?,-50.4%,?,10.4µM*
c1ccc(-c2ccc(C3=Nn4c(nnc4-c4cc(-c5ccccc5)n[nH]4)SC3)cc2)cc1,-6.7%,-0.3%,?,11.7µM*
Cn1c(SCc2nc3ccccc3[nH]2)nnc1-c1cccnc1,13.1%,1.9%,7.7%,1.85µM*
COc1ccc(/C=C/C(=O)c2ccc([N+](=O)[O-])o2)cc1OC,-5.5%,2.8%,11.7µM*,?
CCOCc1cnc(C)nc1NCC(=O)c1c(C)[nH]c2ccccc12,-11.2%,2.1%,2.08µM*,1.65µM*
COc1cc(C(=O)NC2CCCCC2)ccc1OCc1ccc(Cl)cc1Cl,-0.4%,23.5%,9.9%,17.1%
CCN1C(=O)[C@H]2[C@@H](c3ccc(-c4cccc(Cl)c4)c(OC)c3)N[C@@](C)(C(=O)OC)[C@H]2C1=O,0.0%,2.2%,2.08µM*,1.17µM*
COc1cc2nc(Cl)nc(N3CCCCC3)c2cc1OC,6.2%,-2.4%,?,-2.2%
Cc1cc(=O)n(CCCc2ccccc2)[nH]1,-9.0%,-24.6%,?,27.0%
Cc1nc2c(cnn2-c2ccccc2Cl)c(=O)n1-c1ccc(C(C)C)cc1,0.9%,-22.0%,.,2.62µM*
SMILES,AMA1 RON2 block,SARS PLP yeast,Pf growth 48h,Pf growth 96h
COc1ccc(C(CNC(=O)Nc2ccccc2)N2CCN(C)CC2)cc1 (stereo not given),2.5%,?,6.6%,56.6%
COc1ccc(-c2cc(=Nc3ccccc3)c3cc(C)ccc3o2)cc1,-17.8%,-65.4%,83.5%,64.8%
C#CCOCCOCCOCCNc1nc(N2CCN(C(=O)Cn3cc(CCO)nn3)CC2)nc(N2CCN(C(=O)Cn3cc(CC(C)O)nn3)CC2)n1 (stereo not given),0.1%,.,.,.
O=C(Nc1ccc(F)cc1)C1CCC(CNc2c(N3CCCCC3)c(=O)c2=O)CC1 (stereo not given),5.0%,3.7%,11.7µM*,?
O=C(Nc1cccc(O)c1)c1ccc2c(c1)C(=O)N(Cc1ccco1)C2=O,-5.6%,-0.8%,-5.6%,9.28µM*
CCOc1ccccc1C1c2[nH]c3ccccc3c2C[C@H]2C(=O)N(C3CCN(Cc4ccccc4)CC3)CC(=O)N12 (stereo not given in full),-28.6%,-1.7%,0.928µM*,0.738µM*
O=C(NCc1ccc(F)cc1)c1cc(-c2ccncc2)nc2ccccc12,-2.0%,-0.3%,3.7µM*,?

# Screening data (PubChem BioAssay)
